This note sets out measurements from PubChem BioAssay (NCATS).

The structures appear in SMILES notation. Results filed as inconclusive are left out. The source made the active and inactive calls. Unless noted, the call rests on the fitted dose curve; in most records, active means well fitted curve in the direction sought with a large enough effect; inconclusive means small, poorly fitted or top-dose-only effect, or another doubt; inactive means no such curve, though single readings can be large; an effect the other way counts as inactive or inconclusive.

For assay [1], the target named is Catechol O-methyltransferase (Homo sapiens) (UniProt P21964). Put plainly: Confirmatory Screen for Target Class Profiling of Small Molecule Inhibitors of Methyltransferases (AID 1745852). On activity change, negative = inhibition: on the % scale 0 is the no-effect control and ±100 the full control effect. The note with it: MTase-Glo luminescence, SAH detection, recombinant enzyme; measured here: COMT max response; stronger effect = lower value.
The target of assay [2] is Guanidinoacetate N-methyltransferase (Homo sapiens) (UniProt Q14353). Described as above. The note with it: MTase-Glo luminescence, SAH detection, recombinant enzyme; activity change, negative = inhibition: at 57.3 µM (top of the series) unless noted; series mostly up to 57.3 µM.
For assay [3], the target named is Nicotinamide N-methyltransferase (Homo sapiens) (UniProt P40261). The assay is described as above. The conditions noted are these: MTase-Glo luminescence, SAH detection, recombinant enzyme; measured here: NNMT max response; stronger effect = lower value.
Assay [4] deals with Phenylethanolamine N-methyltransferase (Homo sapiens) (UniProt P11086). The description is as above. The note with it: MTase-Glo luminescence, SAH detection, recombinant enzyme; measured here: PNMT max response; stronger effect = lower value.
The nature of assay [5]: NCATS anti-infectives library activity on HEK293 viability as a counter-qHTS vs the C. elegans viability qHTS (AID 1745854). Further: on the % scale 0 is the no-effect control and ±100 the full control effect. The note with it: HEK293 viability counter-screen; series mostly up to 41.8 µM. An outline of the steps: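 Compounds were acoustically plated (several concentrations, 1:5, final up to 41.7 uM), then 1500 HEK293 cells added per well and incubated 24 hr at 37C, 5% CO2. CellTiter-Glo was added and luminescence read after 10 min.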

A short description of assay [6]: NCATS anti-infectives library activity on the primary C. elegans qHTS viability assay (AID 1745855; calls by dose curve; further: potency means the concentration at half of the fitted maximal effect; on activity change, negative = inhibition: on the % scale 0 is the no-effect control and ±100 the full control effect). The note with it: C. elegans worm area imaging, day 7; series mostly up to 41.8 µM. An outline of the steps: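 Viability read-out is GFP fluorescence of PE254-GFP-FLuc C. elegans, measured by laser cytometry (488 nm) at day 0, 3 and 7. Ten L1 worms per well were incubated 7 days at 21 °C with compounds and bacterial capsules in S medium.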

Assay [7] in a line: Viability counterscreen for antagonist of constitutive androstane receptor (CAR) against the NCATS DSHEA and TCM libraries (AID 1794837).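 Further: compound exposure lasted 24 h before viability reading; 0% is about no effect.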 The conditions noted are these: CAR reporter cell line viability counterscreen, qHTS; series mostly up to 40 µM. In a few lines:
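Viability was measured by CellTiter-Fluor fluorescence (405/540 nm, 1 hr) in HepG2-CYP2B6-hCAR cells. Cells were co-treated 24 hr with 48 uM CITCO (final), antagonist mode, and test substances.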

Assay [8] can be described thus: Viability counterscreen for agonist of constitutive androstane receptor (CAR) against the NCATS DSHEA and TCM libraries (AID 1794838).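 Further: cells exposed to compound for 24 h; 0% is about no effect.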 The note with it: HepG2 cell viability counterscreen, CAR agonist assay, co-treated with 0.75 µM CAR antagonist; series mostly up to 40 µM. In a few lines:
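Cell viability, from CellTiter-Fluor fluorescence (405/540 nm), was scored after a 24 h, 37C exposure of HepG2 cells carrying CYP2B6 reporter and hCAR to test substances in presence of 0.75 uM PK11195.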

Assay [9] concerns the target Nuclear receptor subfamily 1 group I member 3 (Homo sapiens) (UniProt Q14994). The assay can be described thus: Primary qHTS for agonist of constitutive androstane receptor (CAR) against the NCATS DSHEA and TCM libraries (AID 1794839).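 Further: HepG2 cells expressing human CAR with a CYP2B6 reporter plus PK11195 antagonist; 0% is about no effect.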 The conditions noted are these: CAR agonist reporter cells, qHTS luminescence, CAR antagonist co-added at 0.75 µM; series mostly up to 40 µM. In a few lines:
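Agonist mode in presence of hCAR antagonist PK11195 (0.75 µM final): test substances, 24 h, 37 °C, on HepG2-CYP2B6-hCAR cells. Same-well readouts: fluorescence viability, then ONE-Glo luminescence; CITCO as reference agonist.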

A short description of assay [10]: HepG2 viability counterscreen (readout 2: ATP content) against the NCATS DSHEA and TCM libraries (AID 1794840).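 Further: HepG2 cells exposed to substances for about 24 h; 0% is about no effect.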 The conditions noted are these: ATP content luminescence; series mostly up to 27.3 µM. An outline of the steps:
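Readout 1: cellular protease activity, GF-AFC substrate (25 uM final, 30 min, fluorescence 380/510 nm). Readout 2: ATP content by CellTiter-Glo luminescence after 30 min at RT. Both follow ~24 h exposure of HepG2 cells (1,000/well) to substances.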

Assay [11] has as its target Cytochrome P450 3A4 (Homo sapiens) (UniProt P08684). The assay can be described thus: qHTS for inhibitors of CYP3A4 against the NCATS DSHEA and TCM libraries (AID 1919971). Further: potency means the concentration at half of the fitted maximal effect. The note with it: recombinant CYP3A4 enzyme activity, luminescence qHTS; series mostly up to 34.1 µM. In a few lines:
(§1)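 Read-out is luminescence after P450-Glo detection (30 min, RT). Before that: 15 min compound–enzyme preincubation, then 30-45 min reaction with 1x NADPH regeneration solution, substrate concentration isoform-specific.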

Assay [12] concerns the target Cytochrome P450 2D6 (Homo sapiens) (UniProt P10635). The assay can be described thus: qHTS for inhibitors of CYP2D6 against the NCATS DSHEA and TCM libraries (AID 1919972). Further: potency means the concentration at half of the fitted maximal effect. The conditions noted are these: CYP2D6 enzymatic inhibition, luminescence qHTS; series mostly up to 34.1 µM. An outline of the steps:
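Luminescent P450-Glo read-out of CYP2D6 turnover of a luciferin substrate after NADPH-driven reaction of 30-45 min at room temperature. Compounds were first preincubated 15 min with enzyme at titrated concentrations; quinidine was the intraplate control.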

The target in assay [13] is Cytochrome P450 2C9 (Homo sapiens) (UniProt P11712). Put plainly: qHTS for inhibitors of CYP2C9 against the NCATS DSHEA and TCM libraries (AID 1919973). Further: potency means the concentration at half of the fitted maximal effect. The conditions noted are these: recombinant CYP2C9 enzyme activity, luminescence; series mostly up to 34.1 µM. An outline of the steps: as §1
Assay [14] has as its target Cytochrome P450 2C19 (Homo sapiens) (UniProt P33261). Put plainly: qHTS for inhibitors of CYP2C19 against the NCATS DSHEA and TCM libraries (AID 1919974).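 Further: luminescence from luciferin released by CYP2C19 oxidation of a pro-luciferin substrate; potency means the concentration at half of the fitted maximal effect.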 The note with it: CYP2C19 enzyme inhibition, luminescence qHTS; series mostly up to 34.1 µM. An outline of the steps:
as §1

Assay [15] is described as follows: Dual reporter qHTS for agonist of Pregnane X Receptor (hPXR) against the NCATS DSHEA and TCM libraries: Fluorescence readout (AID 1920058). Further: 0% is about no effect. The conditions noted are these: PXR dual reporter cells; series mostly up to 40 µM. In a few lines:
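HepG2 hPXR-Luc, 2000 cells/well, 5 h attach; cpds ~24 h, 37 °C/5% CO2; CellTiter-Fluor 1 h; fluor. Ex/Em 405/540 nm = viability.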

Assay [16] has as its target Nuclear receptor subfamily 1 group I member 2 (Homo sapiens) (UniProt O75469). Put plainly: Dual reporter qHTS for agonist of Pregnane X Receptor (hPXR) against the NCATS DSHEA and TCM libraries: Luminescence readout (AID 1920059). Further: 0% is about no effect. The conditions noted are these: hPXR dual reporter cells, luciferase luminescence agonist; series mostly up to 40 µM. An outline of the steps: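 Luminescent PXR reporter read (ONE-Glo) after a CellTiter-Fluor viability read, following 24 h, 37C treatment of HepG2 cells stably carrying hPXR-Luc.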

For assay [17] the target is unchanged. Put plainly: Dual reporter qHTS for antagonist of Pregnane X Receptor (hPXR) against the NCATS DSHEA and TCM libraries: Luminescence Readout (AID 1920060). Further: 0% is about no effect. The conditions noted are these: hPXR dual reporter cells, luciferase luminescence, antagonist mode; series mostly up to 40 µM. An outline of the steps:
(§2)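 HepG2 hPXR-Luc, 2000 cells/well, charcoal-stripped FBS medium; 5 h attach; RIF 2 uM final; 24 h 37C/5% CO2; CellTiter-Fluor 1 h, fluor 405/540; ONE-Glo 30 min RT, lum.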

Assay [18] in a line: Dual reporter qHTS for antagonist of Pregnane X Receptor (hPXR) against the NCATS DSHEA and TCM libraries: Fluorescence Readout (AID 1920061). Further: 0% is about no effect. The conditions noted are these: PXR dual reporter cells, antagonist mode; series mostly up to 40 µM. An outline of the steps: as §2
Assay [19] concerns the target Glutathione peroxidase 1 (Homo sapiens) (UniProt P07203). Put plainly: Primary qHTS Assay for Inhibitors of Recombinant Selenoprotein Glutathione Peroxidase 1 (GPX1) (AID 1845191). Further: on the % scale 0 is the no-effect control and ±100 the full control effect; nearly all actives have a fitted effect of over 65% in size. The note with it: recombinant GPX1, GR-coupled NADPH fluorescence, 15 min; series mostly up to 48.8 µM. An outline of the steps: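 10 nM GPX1 + cpd, 30 min RT; start w/ 1 mM GSH, 0.5 mM cumene hydroperoxide, 0.5 mM NADPH, 100 nM GR, 0.01% BSA; buffer 50 mM Tris-HCl pH 7.5, 2 mM EDTA, 150 mM NaCl; Fl 340/450, 0 & 15 min.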

Assay [20] has as its target Phospholipid hydroperoxide glutathione peroxidase GPX4 (Homo sapiens) (UniProt P36969). Put plainly: Primary qHTS Assay for Inhibitors of Recombinant Selenoprotein Glutathione Peroxidase 4 (GPX4) (AID 1845192). Further: on the % scale 0 is the no-effect control and ±100 the full control effect; nearly all actives have a fitted effect of over 65% in size. The conditions noted are these: recombinant GPX4, GR-coupled NADPH fluorescence, 15 min; series mostly up to 50 µM. In a few lines: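 NADPH consumption, followed by fluorescence at 340/450 nm between 0 and 15 min, reports GPX4 activity via coupled glutathione reductase (100 nM). Enzyme 200 nM was pre-exposed to compound 30 min; 0.5 mM cumene hydroperoxide and 1 mM GSH served as substrates.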

Sequence of Phenylethanolamine N-methyltransferase (Homo sapiens) (P11086 whole entry, looked up): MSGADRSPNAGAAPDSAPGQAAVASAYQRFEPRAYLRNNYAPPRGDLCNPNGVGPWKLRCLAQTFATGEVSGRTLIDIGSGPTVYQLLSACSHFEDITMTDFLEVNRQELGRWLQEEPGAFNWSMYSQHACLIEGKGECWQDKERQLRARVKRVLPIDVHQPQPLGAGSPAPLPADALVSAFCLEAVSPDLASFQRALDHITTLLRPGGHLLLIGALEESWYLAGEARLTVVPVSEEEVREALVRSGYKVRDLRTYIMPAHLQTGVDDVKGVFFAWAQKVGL
Sequence of Catechol O-methyltransferase (Homo sapiens) (P21964 whole entry, looked up): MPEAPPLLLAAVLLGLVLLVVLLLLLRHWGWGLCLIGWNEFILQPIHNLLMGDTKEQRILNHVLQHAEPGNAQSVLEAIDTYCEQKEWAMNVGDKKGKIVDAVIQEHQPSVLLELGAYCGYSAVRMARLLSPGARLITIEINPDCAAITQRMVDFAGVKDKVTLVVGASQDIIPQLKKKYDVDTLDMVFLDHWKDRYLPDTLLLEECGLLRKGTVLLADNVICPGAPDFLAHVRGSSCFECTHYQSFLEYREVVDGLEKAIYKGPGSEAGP
Sequence of Nicotinamide N-methyltransferase (Homo sapiens) (P40261 whole entry, looked up): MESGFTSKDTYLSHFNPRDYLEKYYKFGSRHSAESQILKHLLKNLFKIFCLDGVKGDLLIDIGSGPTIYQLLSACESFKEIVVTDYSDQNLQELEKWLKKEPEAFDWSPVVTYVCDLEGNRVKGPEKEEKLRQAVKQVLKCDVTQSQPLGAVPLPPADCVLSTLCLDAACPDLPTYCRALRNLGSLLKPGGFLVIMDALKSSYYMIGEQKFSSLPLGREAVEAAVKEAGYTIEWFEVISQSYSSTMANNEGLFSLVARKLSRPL
Sequence of Nuclear receptor subfamily 1 group I member 2 (Homo sapiens) (O75469 whole entry, looked up): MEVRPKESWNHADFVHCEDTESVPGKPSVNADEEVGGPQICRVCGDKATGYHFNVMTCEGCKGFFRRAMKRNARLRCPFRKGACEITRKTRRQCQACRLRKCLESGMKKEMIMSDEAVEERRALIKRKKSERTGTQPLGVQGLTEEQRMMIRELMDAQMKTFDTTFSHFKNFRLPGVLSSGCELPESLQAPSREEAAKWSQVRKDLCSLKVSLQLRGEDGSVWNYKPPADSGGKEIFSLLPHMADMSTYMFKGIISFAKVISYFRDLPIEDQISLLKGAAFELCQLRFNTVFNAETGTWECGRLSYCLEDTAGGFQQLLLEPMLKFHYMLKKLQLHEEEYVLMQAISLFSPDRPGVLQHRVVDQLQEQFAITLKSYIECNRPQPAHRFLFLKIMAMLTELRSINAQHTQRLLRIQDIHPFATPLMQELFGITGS
Sequence of Phospholipid hydroperoxide glutathione peroxidase GPX4 (Homo sapiens) (P36969 whole entry, looked up): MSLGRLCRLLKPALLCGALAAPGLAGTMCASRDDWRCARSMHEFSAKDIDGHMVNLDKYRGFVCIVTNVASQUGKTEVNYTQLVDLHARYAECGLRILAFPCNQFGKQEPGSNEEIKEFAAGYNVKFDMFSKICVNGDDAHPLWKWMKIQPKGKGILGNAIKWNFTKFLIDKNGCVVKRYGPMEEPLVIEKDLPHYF
Sequence of Cytochrome P450 2C9 (Homo sapiens) (P11712 whole entry, looked up): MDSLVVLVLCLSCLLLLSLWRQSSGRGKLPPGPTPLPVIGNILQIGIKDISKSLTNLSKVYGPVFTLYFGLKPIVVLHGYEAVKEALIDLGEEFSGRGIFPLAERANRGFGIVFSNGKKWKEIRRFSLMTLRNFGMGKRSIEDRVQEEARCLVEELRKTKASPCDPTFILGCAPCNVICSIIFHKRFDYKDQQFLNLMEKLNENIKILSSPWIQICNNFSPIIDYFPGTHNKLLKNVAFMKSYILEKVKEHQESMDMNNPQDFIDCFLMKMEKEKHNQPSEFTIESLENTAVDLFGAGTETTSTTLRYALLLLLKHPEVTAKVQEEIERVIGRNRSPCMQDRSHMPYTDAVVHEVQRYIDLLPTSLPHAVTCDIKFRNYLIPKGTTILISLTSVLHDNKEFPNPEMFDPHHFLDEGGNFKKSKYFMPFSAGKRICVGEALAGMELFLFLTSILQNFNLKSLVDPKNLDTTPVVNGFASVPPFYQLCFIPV
Sequence of Cytochrome P450 2D6 (Homo sapiens) (P10635 whole entry, looked up): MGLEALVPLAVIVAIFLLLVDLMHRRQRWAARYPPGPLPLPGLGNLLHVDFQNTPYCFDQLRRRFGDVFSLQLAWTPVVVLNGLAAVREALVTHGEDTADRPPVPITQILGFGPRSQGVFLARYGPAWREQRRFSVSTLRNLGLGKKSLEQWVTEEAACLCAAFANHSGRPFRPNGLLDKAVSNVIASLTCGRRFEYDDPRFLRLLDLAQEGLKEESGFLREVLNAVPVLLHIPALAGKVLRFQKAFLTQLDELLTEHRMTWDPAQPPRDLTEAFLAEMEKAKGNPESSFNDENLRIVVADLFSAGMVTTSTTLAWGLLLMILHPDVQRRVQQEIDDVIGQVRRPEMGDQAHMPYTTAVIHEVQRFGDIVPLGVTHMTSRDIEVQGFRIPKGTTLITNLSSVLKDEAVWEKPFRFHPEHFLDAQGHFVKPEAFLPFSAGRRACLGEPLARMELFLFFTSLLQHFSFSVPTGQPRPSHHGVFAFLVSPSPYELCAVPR
Sequence of Cytochrome P450 3A4 (Homo sapiens) (P08684 whole entry, looked up, canonical isoform): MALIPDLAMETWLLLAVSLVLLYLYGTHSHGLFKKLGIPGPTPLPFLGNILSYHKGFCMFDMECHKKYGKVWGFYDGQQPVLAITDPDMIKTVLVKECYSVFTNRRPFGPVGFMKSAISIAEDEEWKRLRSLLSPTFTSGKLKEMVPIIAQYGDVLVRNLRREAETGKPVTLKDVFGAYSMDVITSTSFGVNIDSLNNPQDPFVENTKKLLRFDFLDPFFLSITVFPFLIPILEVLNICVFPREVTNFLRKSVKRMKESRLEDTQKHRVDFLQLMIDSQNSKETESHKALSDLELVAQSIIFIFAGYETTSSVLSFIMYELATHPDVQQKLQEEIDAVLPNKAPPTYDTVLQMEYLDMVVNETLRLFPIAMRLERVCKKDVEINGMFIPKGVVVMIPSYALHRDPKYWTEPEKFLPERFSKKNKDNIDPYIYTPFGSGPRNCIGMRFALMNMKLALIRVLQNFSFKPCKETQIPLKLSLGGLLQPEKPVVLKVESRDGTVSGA
Sequence of Glutathione peroxidase 1 (Homo sapiens) (P07203 whole entry, looked up): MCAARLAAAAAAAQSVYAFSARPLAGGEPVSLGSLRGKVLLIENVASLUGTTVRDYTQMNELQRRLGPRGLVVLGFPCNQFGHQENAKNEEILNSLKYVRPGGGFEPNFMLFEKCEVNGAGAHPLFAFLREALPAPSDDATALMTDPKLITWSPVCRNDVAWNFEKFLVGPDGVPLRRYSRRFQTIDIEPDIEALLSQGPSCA
Sequence of Cytochrome P450 2C19 (Homo sapiens) (P33261 whole entry, looked up): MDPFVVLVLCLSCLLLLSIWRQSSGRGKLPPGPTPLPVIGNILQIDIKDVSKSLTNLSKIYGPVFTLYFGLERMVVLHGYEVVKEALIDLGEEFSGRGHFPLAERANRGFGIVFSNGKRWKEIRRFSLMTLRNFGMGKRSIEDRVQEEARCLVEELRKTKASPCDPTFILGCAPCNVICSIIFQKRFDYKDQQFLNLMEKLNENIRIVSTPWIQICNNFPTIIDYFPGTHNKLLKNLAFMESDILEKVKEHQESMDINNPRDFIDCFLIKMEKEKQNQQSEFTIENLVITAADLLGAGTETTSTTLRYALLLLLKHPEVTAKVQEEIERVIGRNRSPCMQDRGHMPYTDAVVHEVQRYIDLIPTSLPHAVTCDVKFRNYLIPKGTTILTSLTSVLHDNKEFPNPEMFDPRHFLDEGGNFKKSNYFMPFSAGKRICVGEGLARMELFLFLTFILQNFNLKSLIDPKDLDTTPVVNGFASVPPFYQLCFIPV
Sequence of Nuclear receptor subfamily 1 group I member 3 (Homo sapiens) (Q14994 whole entry, looked up): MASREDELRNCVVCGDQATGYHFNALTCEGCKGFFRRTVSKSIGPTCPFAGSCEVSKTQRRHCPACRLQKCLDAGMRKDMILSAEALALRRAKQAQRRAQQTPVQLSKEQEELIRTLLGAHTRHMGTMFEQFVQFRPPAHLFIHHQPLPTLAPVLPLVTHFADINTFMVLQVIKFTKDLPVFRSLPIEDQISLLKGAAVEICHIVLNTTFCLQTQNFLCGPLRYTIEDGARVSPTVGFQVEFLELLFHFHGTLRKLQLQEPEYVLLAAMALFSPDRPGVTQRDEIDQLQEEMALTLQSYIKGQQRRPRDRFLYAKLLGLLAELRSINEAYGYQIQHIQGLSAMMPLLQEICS

As for `CN1CCC(N2C[C@@H]3C[C@H]2C(=O)N(CC2CC2)c2ccccc2O3)CC1`, the activity in [1] is 4.01%; in assay [3] it was -1.59%; in assay [4] it was 3.64%. Also, in assay [2], the activity change, negative = inhibition is 2.68% [at 85.7 µM].

On to `Cc1ccc(-c2ccc(N)nc2)c2cccnc12`, for which the results for the activity in assay [1], in assay [3] and in assay [4] were -62.1%, -2.78% and 1.29%, respectively. Also, the activity change, negative = inhibition in [2] worked out at 1.37%.

Regarding `Cc1ccc(N)cc1C(=O)N[C@H](C)c1cccc2ccccc12`, the Potency entry in assay [5] is “inactive”.

For `C=C1CCC2C(C)(CO)C(O)CCC2(C)C1C/C=C1\C=COC1=O` (stereo not drawn), the Potency result in [5] is “inactive”.

Regarding `Cc1cn([C@H]2O[C@@H](CO)[C@H](O)[C@H]2F)c(=O)[nH]c1=O`, the Potency result in assay [5] is “inactive”.

Take `Cc1nc(N(C)C(=O)Cc2ccc(-c3ccccn3)cc2)sc1S(N)(=O)=O`: the Potency result in assay [5] is “inactive”.

Take `O=C(NO)c1cccc(C(=O)NCCc2ccccc2)c1`: the Potency entry in assay [5] and in [6] was “inactive” throughout.

As to `COc1cc(-c2oc3cc(O)cc(O)c3c(=O)c2O)ccc1O`, the Potency entry in assay [5], in assay [9] and in [16] was “inactive” throughout. The outcome in assay [7], in assay [8], in [10], in [15], in assay [17] and in assay [18] was “inactive” in each case. Also, the Potency in [11] is 11.2 µM (active); in assay [12], 4.47 µM (active); in [13] it was 4.47 µM (active); in assay [14] it was 7.94 µM (active).

Turning to `[N-]=[N+]=NCc1cccc(/C(O)=C\C(=O)C(=O)O)c1`, the Potency entry in assay [5] and in assay [6] was “inactive” each time.

Consider `CCCCc1ccc(O)cc1O`, for which the Potency result in assay [5] was “inactive”.

Consider `CCOC(=O)NCCCC(=O)NCCc1ccccc1`, for which the Potency result in assay [5] and in [6] was “inactive” throughout.

In the case of `C[C@@]1(F)[C@H](O)[C@@H](CO)O[C@H]1n1ccc(=O)[nH]c1=O`, the Potency result in assay [5] and in [6] was “inactive” each time.

For the compound `CCCCCCCCCCCCCCCCOCCCOP(=O)(O)CO[C@H](CO)Cn1ccc(N)nc1=O`, the activity change, negative = cytotoxicity in [5] was -5.25% [at 8.35 µM] (inactive).

Turning to `CC(C)c1nc(CN(C)C(=O)N[C@@H](CCN2CCOCC2)C(=O)N[C@H](CC[C@H](Cc2ccccc2)NC(=O)OCc2cncs2)Cc2ccccc2)cs1`, the Potency result in assay [5], in assay [19] and in assay [20] was “inactive” in each case. The Potency in [6] is 23 µM (active).

With `CC(C)CN(C[C@@H](O)[C@H](Cc1ccccc1)NC(=O)[C@@H](NC(=O)CNCc1cccc(F)c1)C(C)(C)C)S(=O)(=O)c1cccc(N)c1`, the Potency entry in assay [5] and in assay [6] was “inactive” throughout.

On to `O=C(O)[C@H]1C2CCC(CC2)[C@@H]1Nc1nc(-c2c[nH]c3ncc(F)cc23)ncc1F`, for which the Potency entry in assay [5] and in [6] was “inactive” each time.

As to `CC(C)[C@H](NC(=O)OCc1ccccc1)C(=O)N[C@@H](C)C(=O)N[C@@H](CC(=O)O)C(=O)CF`, the Potency entry in assay [5] and in [6] was “inactive” throughout.

`O=c1ccn2c(n1)O[C@H]1[C@H](O)[C@@H](CO)O[C@H]12`: the Potency entry in [5] and in [6] was “inactive” throughout.

As to `COC(=O)[C@H](CCSC)NC(=O)c1ccc(NC[C@@H](N)CS)cc1-c1ccccc1`, the Potency entry in [5] was “inactive”.

As to `CC(=O)N1CCC(C(=O)N(CCCN2CCC(Cc3ccc(C(N)=O)cc3)CC2)c2ccc(C)c(Cl)c2)CC1`, in assay [5], the Potency result is “inactive”.

Take `COc1ccc(-c2oc3cc(O)cc(O)c3c(=O)c2O)cc1`: the Potency result in assay [5] was “inactive”.

Consider `CC(C)(C)c1cc(C(=O)/C(C#N)=N/Nc2cccc(Cl)c2)no1`, for which the Potency result in assay [5] was “inactive”. Further, the Potency in [6] is 14.5 µM (active).

For the compound `C[C@H](NC(=O)[C@H](Cc1ccccc1)NC(=O)OCc1ccccc1)C(=O)CF`, in assay [5], the Potency entry is “inactive”.
